31 compounds from PubChem BioAssay (NCATS) can be followed below.

Inconclusive results are not listed. A call without a number means that no potency is given here. Active and inactive are the calls of the source. Calls follow the shape of the dose curve; as a rule, active = well fitted activation curve with a large enough effect; inconclusive = small, poorly fitted or top-dose-only effect; inactive = flat fitted curve, though single readings scatter.
Potency is read from the fitted curve at half-maximal effect.

This assay in a line: qHTS for H2AX Agonists against the NCATS CANVASS Library (AID 1347378). Particulars: CHO-K1 H2AX phosphorylation, HTRF TR-FRET, 3 h; series mostly up to 76.9 µM. An excerpt:
Natural products and their derivatives continue to be wellsprings of nascent therapeutic potential. However, many laboratories have limited resources for biological evaluation, leaving their previously isolated or synthesized compounds largely or completely untested. To address this issue, the Canvass library of natural products was assembled (https://tripod.nih.gov/canvass), in collaboration with academic and industry researchers, for quantitative high-throughput screening (qHTS) across a diverse set of cell-based and biochemical assays. The pure (>85% purity by liquid chromatography/mass spectrometry [LC/MS]) Canvass library of 346 natural products were submitted by 45 academic laboratories and companies around the world. We collected pure natural products to circumvent deconvolution and structure elucidation due to time and resource limitations. The library was formatted into 1536-well plates and evaluated in 50 qHTS (in an 11-pnt concentration series) bioassays with broad scope of disease-relevant mechanisms. The resulting data set from 50 different assays was then systematically analyzed to identify overall trends and specific natural products with interesting biological activities. Reported herein are the results of each individual qHTS and their corresponding assay protocol. This assay determines the levels of phospho-H2AX in cell lysates of Chinese hamster ovary CHO cells. It is based on time resolved fluorescence resonance energy transfer (TR-FRET). Two anti-H2AX antibodies are labeled with europium cryptate and d2, respectively. The increase of FRET levels is proportional to the concentration of phosphorylated H2AX. The results were expressed as the ratio of 665/615 nm emissions. National Center for Advancing Translational Sciences (NCATS), Rockville, MD National Institute of Health (NIH), Bethesda, Maryland
H2AX assay protocol: The CHO-K1 cells suspended in culture medium containing 10% FBS were dispensed at 1000 cells/ 3 ul/well in 1536-well white wall/solid bottom plates (Greiner Bio-One North America, NC) using a Multidrop Combi (Thermo Fisher Scientific Inc., Waltham, MA). After the assay plates were incubated at 37C overnight, 23 nl of compounds at 15 concentrations (from 5-48 columns) or positive control (from 1 to 4 columns) were transferred to the assay plates using a Pintool station (Wako, San Diego, CA) into each well resulting in a final DMSO concentration of 0.76%. After 3hr incubation at 37C, 1 uL/well Supplemented Lysis buffer (diluted 100 fold blocking reagent in lysis buffer) (HTRF Phospho-H2A.X (S139) Assay kit from Cisbio US Inc., Bedford, MA) was added using a Flying Reagent Dispenser (FRD) (Aurora Discovery, CA). After 10sec spin at 1000 rpm in a plate centrifuge, the assay plates were incubated at room temperature for 30 min. Then followed by the addition of 1 uL/well detection buffer (containing a mixture of two antibodies, one labeled with cryptate, Anti pH2AX (S139)-K and another labeled with d2, Anti H2AX-d2) using FRD. After incubation at room temperature for 24 hr, the time resolved fluorescence at excitation 320 nm and emissions at 665 nm and 620 nm was measured using an Envision plate reader (PerkinElmer, Waltham, MA).
(In general: In qHTS, concentration-response curves come from the screen itself.)
On to `CCN1C[C@]2(C)CC[C@@H](O)[C@]34C1[C@H](C[C@H]23)C12CCC(CC14)[C@](O)(CO)[C@H]2O` (stereo partly specified), for which the Potency entry is “inactive”.

Consider `COC(=O)C1=C2Nc3ccccc3[C@@]23CCN2CC(C(C)=O)C1C[C@H]23` (stereo partly specified), for which the Potency entry is “inactive”.

Consider `CO[C@H](c1ccccc1)[C@H]1NC(=O)C(C)NC(=O)C(C[C@@H](C)CO)N(C)C(=O)[C@@H](C(O)c2cn(C(C)(C)C3CO3)c3ccccc23)NC(=O)C(C(C)C=C(C)C)NC(=O)C(CC(C)C)N(C)C(=O)C(C(C)C)NC1=O` (stereo partly specified), for which the Potency result is “inactive”.

With `C[C@@H]1CC[C@@H](c2ccoc2)N2C[C@@]3(CC[C@@H]12)CS[C@@]1(CC[C@H]2[C@H](C)CC[C@@H](c4ccoc4)N2[C@@H]1O)C3`, the Potency is 10.9 µM (active).

`CNCCc1ccc(O)cc1`: the Potency entry is “inactive”.

On to `CC[C@@H]1CN2CC[C@@]3(O)C(=Nc4cccc(OC)c43)[C@@H]2C[C@@H]1/C(=C\OC)C(=O)OC`, for which the Potency result was “inactive”.

For `C=C1[C@@H](C)[C@H]2[C@H](Cc3ccccc3)NC(=O)[C@]23OC(=O)/C=C/[C@H](O)CCC[C@@H](C)C/C=C/[C@H]3[C@@H]1O`, the Potency result is “inactive”.

Take `CC1=CC(=O)C2=C(C)C[C@H](O)[C@@H]3[C@H](OC(=O)[C@@H]3C)[C@@H]12`: the Potency result is “inactive”.

Turning to `NCCc1ccccc1`, the Potency result was “inactive”.

For the compound `CNCCc1c[nH]c2ccccc12`, the Potency entry is “inactive”.

Consider `CCCCC[C@@H]1OC(=O)[C@@H](C)N(C)C(=O)[C@H](CCCCC)OC(=O)C(C)N(C)C(=O)[C@H](CCCCC)OC(=O)[C@@H](C)N(C)C(=O)[C@H](CCCCC)OC(=O)C(C)N(C)C1=O` (stereo partly specified), for which the Potency result is “inactive”.

As to `CCC(=O)CCCCC[C@@H]1NC(=O)[C@H]2CCCCN2C(=O)[C@H]([C@@H](C)CC)NC(=O)[C@H](Cc2cn(OC)c3ccccc23)NC1=O`, the Potency entry is “inactive”.

Turning to `CN(C)Cc1c[nH]c2ccccc12`, the Potency result was “inactive”.

Consider `CC[N@@+]1([O-])C[C@]2(C)CC[C@@H](O)[C@@]34C5C[C@H]6CC[C@@]5(C(C[C@H]23)C41)[C@H](O)[C@@]6(O)CO` (stereo partly specified), for which the Potency result was “inactive”.

Take `CC(=O)N[C@H]1CCN2CCC[C@H]12`: the Potency result was “inactive”.

Consider `CCC[C@H]1CC[C@H]2[C@H](C)CCC[C@H]2N1`, for which the Potency entry was “inactive”.

Regarding `CC1=CC2CC[C@@H]3[C@@H](C)C[C@H](C)[C@@H](C1)N23` (stereo partly specified), the Potency result was “inactive”.

As to `CCCC[C@@H]1CC[C@H]2CCCC(CCC)N12` (stereo partly specified), the Potency entry was “inactive”.

On to `C/C=C1/CN2CC[C@]34C(=Nc5ccccc53)[C@@H]2C[C@@H]1[C@H]4C(=O)OC`, for which the Potency result is “inactive”.

With `CN1C(=O)[C@]23CC4C(C)(C)[C@@]5(C[C@@]41CN2CC[C@@]3(C)O)C(=O)Nc1c5ccc2c1OC=CC(C)(C)O2` (stereo partly specified), the Potency entry is “inactive”.

With `c1ccc2c3c([nH]c2c1)CNCC3`, the Potency result was “inactive”.

Take `CO[C@@H](/C=C/CC/C=C/C(=O)O)[C@@H](O)[C@H](C)/C=C(\C)[C@@H](O)[C@H](C)C(=O)CCCC1CC(=O)NC(=O)C1`: the Potency result was “inactive”.

In the case of `C[C@]12CC(O)C3[C@@H](CCC4C[C@@H](O)CC[C@@]43CO)[C@@]1(O)CCC2C1=CC(=O)OC1` (stereo partly specified), the Potency entry is “inactive”.

As for `O=C(c1ccccc1O)c1[nH]c(Cl)c(Cl)c1-n1c(C(=O)c2ccccc2O)cc(Cl)c1Cl`, the Potency result was “inactive”.

With `CNCCc1ccccc1`, the Potency result was “inactive”.

For the compound `COc1ccc2c3c([nH]c2c1)C(C)=NCC3`, the Potency entry is “inactive”.

For `CCN1C[C@]2(C)CC[C@H](O)[C@]34C1C(C[C@H]23)[C@@]12CC[C@H](CC14)[C@](O)(COC(=O)c1ccc(OC)c(OC)c1)[C@H]2O` (stereo partly specified), the Potency result is “inactive”.

As to `CO[C@@H](/C=C/CC/C=C/C(=O)O)[C@@H](O)[C@H](C)[C@@H](O)/C(C)=C/[C@H](C)C(=O)CCCC1CC(=O)NC(=O)C1`, the Potency entry is “inactive”.

With `CC=C1CN(C=O)[C@H]2C[C@@H]1[C@@H](C(=O)OC)[C@@]13CCOC21Nc1ccccc13` (stereo partly specified), the Potency entry was “inactive”.

Regarding `COc1ccc2c(c1)[nH]c1c(C)nccc12`, the Potency entry was “inactive”.

With `COc1ccc(C23Oc4cc(OC)cc(OC)c4[C@](O)([C@H](c4ccccc4)C2C(=O)NCCCCNC(=O)c2ccccc2)[C@@H]3O)cc1` (stereo partly specified), the Potency result was “inactive”.
